From ChEMBL document CHEMBL4513146, “CO-ADD screening of Karazin Kharkiv National University (Ukraine) compounds”
Measured potencies and affinities stand elsewhere.

What was measured:
Klebsiella pneumoniae = conditions: Concentration 32 ug.mL-1;; ASSAY_TEST Inhibition of Bacterial Growth; detection method Absorption (OD600); MEDIA CAMHB; plate type 384well; NBS; CORNING #3640; time 18 hr
Candida albicans = conditions: Concentration 32 ug.mL-1; ASSAY_TEST Inhibition of Fungal Growth; detection method Absorption (OD530)
Cryptococcus neoformans = conditions: Concentration 32 ug.mL-1; ASSAY_TEST Inhibition of Fungal Growth; detection method Resazurin; Absorption (OD600-OD570); plate type 384well; NBS; CORNING #3640

Compound | Inhibition (Klebsiella pneumoniae) [%] | Inhibition (Candida albicans) [%] | Inhibition (Cryptococcus neoformans) [%]
CC(C)CCn1c(=O)c2ccc(C(=O)NC3CCCCC3)cc2n2c(=O)n(CC#N)nc12 | 4.36 | 4.75 | -17.66
Cc1cc(C)cc(NC(=O)Cn2nc3ccc(SCc4ccc(Cl)cc4)nn3c2=O)c1 | -2.52 | 46.75 | -25.54
Cc1ccc(NC(=O)Cn2nc3c(N4CCOCC4)nccn3c2=O)cc1Cl | 6.31 | 3.12 | -5.46
CCOc1ccc(C(=O)CSc2nnc3c(=O)n(-c4ccc(OCC)cc4)ccn23)cc1 | 14.22 | 5.82 | -6.09
Cc1nnc2ccc(S(=O)(=O)N(Cc3ccccc3F)c3ccc(Cl)cc3)cn12 | -3.84 | 0.4 | -8.97
Cc1cccc(NC(=O)Cn2nc3ccc(SC(C)(C)C)nn3c2=O)c1 | 5.1 | 1.46 | -8.45
Cc1ccc(C)c(S(=O)(=O)Nc2ccc3nncn3n2)c1 | 4.11 | 0.56 | -3.83
CCOc1ccc(C(=O)CSc2nnc3c(=O)n(-c4ccc(C)c(C)c4)ccn23)cc1 | 1.39 | 10.64 | -7.55
Cc1cc(C)cc(N(Cc2ccccc2)S(=O)(=O)c2cccn3cnnc23)c1 | -6.91 | 1.52 | -4.73
CSc1ccc(-c2noc(Cn3nc4ccc(-c5ccccc5)nn4c3=O)n2)cc1 | -3.08 | 17.1 | -6.64
COc1cc(NC(=O)Cn2nc3ccc(-c4ccc(C)c(C)c4)nn3c2=O)cc(OC)c1 | 2.14 | 14.91 | -15.3
Cc1ccc(Cl)cc1N1CCN(C(=O)CCc2nnc3c4cc(-c5ccccc5)nn4ccn23)CC1 | 5.47 | 0.3 | -6.62
CCOc1ccccc1NC(=O)Cn1nc2c(Oc3cccc(OC)c3)nccn2c1=O | 8.86 | 0.7 | -8.27
CCOC(=O)c1ccccc1NC(=O)CSc1nnc2ccc(C(=O)Nc3cccc(F)c3)cn12 | 3.32 | 0.61 | -6.96
Cc1ccc(Oc2nccn3c(=O)n(CC(=O)NCc4cccs4)nc23)cc1 | 11.41 | 2.18 | -8.11
COC(=O)c1ccccc1NC(=O)CSc1nc2ccccc2n2c(C(C)C)nnc12 | 12.98 | -0.8 | -7.61
Cc1cc(C)cc(N(Cc2ccc(F)cc2)S(=O)(=O)c2cccn3cnnc23)c1 | 7.95 | 1.02 | -10.98
CCCCN(C)c1ccc2nnc(CCc3nc(-c4ccc(C(F)(F)F)cc4)no3)n2n1 | 5.43 | 2.75 | -13.06
COc1cccc(N(Cc2ccc(F)cc2)S(=O)(=O)c2ccc3nncn3c2)c1 | -3.46 | 1.11 | -15.36
Cc1ccc(NC(=O)Cn2nc3c(Oc4ccccc4Cl)nccn3c2=O)cc1F | 12.22 | 0.49 | -9.07
Cc1ccc(CNC(=O)c2ccc3nn(CC(=O)Nc4ccc(C(F)(F)F)cc4)c(=O)n3c2)cc1 | 8.75 | 7.7 | -15.23
CC(=O)c1ccc(NC(=O)Cn2nc3c4cc(-c5ccc(Cl)cc5)nn4ccn3c2=O)cc1 | 16.61 | 29.09 | -18.84
COc1ccc(NC(=O)Cn2nc3cc(C)nc(Nc4cc(C)cc(C)c4)n3c2=O)cc1 | 10.21 | 1.22 | -8.99
COc1ccc(CNC(=O)Cn2nc3c(SC4CCCCC4)nccn3c2=O)cc1 | 14.45 | 17.79 | -15.36
Cc1ccccc1Oc1nccn2c(=O)n(CC(=O)Nc3cc(F)ccc3F)nc12 | 13.37 | -0.39 | -8.18
O=C(Cn1nc2c(N3CCOCC3)nccn2c1=O)Nc1ccccc1Br | 13.49 | 4.41 | -7.57
O=C(Cn1nc2c(N3CCOCC3)nccn2c1=O)NCc1ccc(F)cc1 | 12.27 | 2.87 | -8.56
CC(C)CCNC(=O)Cn1nc2n(Cc3cccs3)c(=O)c3sccc3n2c1=O | 6.63 | -0.58 | -17.23
